KB-3-1 tox: KB-3-1 parental cell cytotoxicity; KB-3-1 viability, CellTiter-Glo ATP luminescence, 72 h; Potency, µM (doses to about 46.1 µM), actives largely listed as cytotoxic; 400,000 tested, 1.4% active; AID 1347075; note: nearly all actives have a fitted effect of over 60% in size
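Using CellTiter-Glo luminescence, growth of non-resistant KB-3-1 adenocarcinoma cells is assessed 72 h after pin-tool compound addition at 37 °C. Normalized responses across the concentration series yield fitted curves.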
DT40 TDP1 no CPT: qHTS for Inhibitors of human tyrosyl-DNA phosphodiesterase 1 (TDP1): qHTS in cells in absence of CPT | AID 686978, 2013 | 420,000 tested, 15% active | Potency, µM (doses to about 46.2 µM), usual class: inhibitors | DT40 Tdp1-/- hTDP1 cells, no CPT, ATP luminescence, 48 h; note: nearly all actives have a fitted effect of over 55% in size
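No-CPT arm: Tdp1-/-;hTDP1 DT40 cells (400/well) plus compounds, incubated ≥48 hr at 37 °C. Readout CellTiter-Glo luminescence.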
KB-V1 cytotox: kills drug-selected multidrug resistant KB-V1 cells; KB-V1 MDR cells viability, CellTiter-Glo, 72 h; Potency, µM (series often up to 46.1 µM), most hits filed as cytotoxic; 400,000 tested, 3.4% active; note: nearly all actives have a fitted effect of over 60% in size
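In this primary screen, KB-V1 cells overexpressing P-gp are incubated with library compounds (lowest to highest concentration) for 72 h at 37 degrees C before a luminescent ATP viability read.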
TDP1 cell CPT: growth inhibition of DT40 Tdp1-/-;hTDP1 cells with camptothecin (screen for TDP1 inhibitors); chicken DT40 Tdp1-/-;hTDP1 cells + 20 nM CPT, ATP luminescence, 48 h; Potency, µM (highest dose often 46.2 µM), actives largely listed as inhibitors; 420,000 tested, 12% active; AID 686979; note: nearly all actives have a fitted effect of over 55% in size
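Cell growth measured by CellTiter-Glo luminescence after a minimum 48 h, 37 C compound exposure with 20 nM CPT in Tdp1-knockout DT40 cells stably expressing hTDP1, seeded 400/well; qHTS titration format.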
HT1080 IDH1KD tx: toxicity to HT-1080 IDH1 knockdown cells (counter line) | 360,000 tested, 2% active | AID 686971 | HT-1080 IDH1 knockdown viability, ATP luminescence, 48 h | Potency, µM (highest dose often 46.1 µM), hits mostly cytotoxic
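CellTiter-Glo luminescence after 48 h compound exposure at 37 degrees C of IDH1-knockdown HT-1080 cells in 5% FBS RPMI. %Activity scaled between DMSO wells and cell-free media wells, with curves fitted and assigned curve classes.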
HT1080NT lethal: kills 2HG-producing HT-1080-NT fibrosarcoma cells; HT-1080-NT fibrosarcoma viability, CellTiter-Glo ATP luminescence, 48 h; Potency, µM (series often up to 46.1 µM), most hits filed as cytotoxic; 360,000 tested, 1.6% active;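 note: NT is the 2HG producing partner of a matched IDH1 knockdown line; nearly all actives have a fitted effect of over 55% in size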
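HT-1080-NT fibrosarcoma cells (2HG-overproducing), 750 cells/well in RPMI with 5% FBS, dosed after 2 h and incubated 48 h at 37C. CellTiter-Glo luminescence normalized to DMSO and no-cell wells; concentration-response curves fitted and classed.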
A number is an active result; i = inactive; ? = inconclusive; nt = not tested or not shown; ! = not confirmed by another sample; [ ] = remark or other dose. Sampled rows, rich in hits. Any-hit rate of the full collection: about 19%. Calls come from the whole dose curve; as a rule, active = well fitted curve in the direction sought with a large enough effect; inconclusive = small, poorly fitted or top-dose-only effect, or another doubt; inactive = no such curve, though single readings can be large; an effect the other way counts as inactive or inconclusive.

SMILES | KB-3-1 tox | DT40 TDP1 no CPT | KB-V1 cytotox | TDP1 cell CPT | HT1080 IDH1KD tx | HT1080NT lethal
O=C(CNC(=O)c1n[nH]c2ccccc12)Nc1ccc(F)c(F)c1F | i | i | i | i | i | i
Cc1ccc(Nc2nc(NCCO)nc(N3CCCC3)n2)cc1 | i | nt | i | nt | nt | nt
O=C(Cc1ccccc1)NNc1c2ccccc2nc2ccccc12 | i | ? | i | 20.6µM | i | i
COc1ccc(C=C(C(=O)c2ccccc2)c2ccccc2)cc1 | ? | ? | ? | ? | i | i
CCCNC(=O)c1cccc(Cn2nc(C)c(Br)c2C)c1 | i | 21µM | ? | 16µM | i | i
Cc1ccc(NC(=O)NCC2CC2(Cl)Cl)cc1 (stereo not drawn) | i | i | i | i | i | i
O=C(c1cccc(S(=O)(=O)Nc2ccccc2Cl)c1)N1CCCCCC1 | i | i | 18µM | i | i | i
Cc1cccc(N2CCN(C(=O)c3nn(C)c4c3CS(=O)(=O)c3ccccc3-4)CC2C)c1 (stereo not drawn) | i | 18.4µM | ? | 23.1µM | i | i
O=C(CSc1nnc2scc(-c3ccccc3)n12)N1CCCc2ccccc21 | i | i | i | i | i | i
CC1(C)N=C(N)N=C(N)N1c1cccc(CN)c1 | i | ? | i | i | ? | i
NC(Cc1ccc(C(F)(F)F)cc1)c1csc(Nc2nccc(C(F)(F)F)n2)n1 (stereo not drawn) | ? | ? | 23µM | ? | ? | ?
COc1ccc(N2CCN(C(=O)C(=O)c3cc(OC)c(OC)c(OC)c3)CC2)cc1 | i | i | ? | i | i | i
Cc1ccc(S(=O)(=O)N2CCOC23CCN(S(=O)(=O)c2c(C)cc(C)cc2C)CC3)cc1 | ? | ? | ? | 18µM | i | i
COc1ccc(CN2CCCC(C(=O)N3CCc4ccccc4C3)C2)cc1OC (stereo not drawn) | i | i | i | ? | i | i
CCOc1cc(/C=C2\N=C(SC(C)C(N)=O)N(c3ccc(OC(F)F)cc3)C2=O)ccc1O (stereo not drawn) | i | 10.3µM | i | ? | ? | ?
CCOc1ccc(-c2cc(CCCC(=O)NCc3ccco3)no2)cc1 | i | 20.6µM | i | ? | i | i
O=C(O)c1ccc(Nc2ncnc3scc(-c4ccccc4)c23)cc1 | i | 4.1µM | i | 2.6µM | i | i
CN(CC(=O)Nc1ccccc1C(F)(F)F)C(=O)COc1ccccc1Cc1ccccc1 | i | 16µM | 8.2µM | ? | i | i
COc1cc(C(=O)C(=O)N2CCN(c3ccccc3)CC2)cc2ccccc12 | i | ? | i | ? | i | i
COc1ccc(C(C)=O)cc1CSc1nc(Nc2ccc(F)c(F)c2)c2ccccc2n1 | nt | 23.1µM | nt | ? | nt | nt
COc1ccc(-n2c(/C=C(\C)O)nc(=O)c3c(C)cc(C)nc32)cc1 | i | ? | 7.3µM | ? | i | i
CCOc1ccc(CCn2c3c(c(=O)[nH]c2=O)C(NC(=O)c2cccc(F)c2)(C(F)(F)F)C(=O)N3)cc1OCC (stereo not drawn) | ? | i | i | i | nt | nt
CC(C)(C)c1ccc(C(=O)C[n+]2cc(Br)cc(Br)c2)cc1 | i | ? | i | ? | nt | nt
CCOC(=O)c1ccc(O)c(-n2cc3c(c2-c2ccccc2)c(=O)n(C)c(=O)n3C)c1 | i | 15µM | i | ? | i | i
O=C(CSc1nnc(-c2cccs2)n1-c1ccccc1)N1CCOCC1 | i | i | i | i | i | i
SMILES | KB-3-1 tox | DT40 TDP1 no CPT | KB-V1 cytotox | TDP1 cell CPT | HT1080 IDH1KD tx | HT1080NT lethal
CC(=O)Nc1cccc(-c2ccnc3c2CC(C)(C(=O)Nc2ccc(Cl)cc2)O3)c1 (stereo not drawn) | 2.31µM | 4.11µM | ? | 1.64µM | 4.11µM | 9.2µM
O=C(Nc1ccc2c(c1)OCO2)c1cc(C2CC2)on1 | ? | i | i | i | 8.2µM | ?
Cc1ccc(S(=O)(=O)Nc2ccccc2[N+](=O)[O-])cc1 | i | i | i | i | i | i
CC(=O)c1ccc(NC(=O)c2nc(-c3ccccc3)n(-c3ccccc3Cl)n2)cc1 | i | 18µM | i | 26µM | nt | nt
c1cc2cc(-c3c(-c4ccc5c(c4)OCO5)noc3-c3ccsc3)ccc2[nH]1 | ? | 3.16µM! | 20.6µM! | ? | ? | i
CC(=O)c1cc(NC(=O)c2ccc(C)cc2)c(=O)oc1/C=C/N(C)C | i | i | ? | i | i | i
Cc1ccc(CC2CC(=O)N(c3nc4ccccc4s3)C2=O)cc1 (stereo not drawn) | i | i | i | i | i | i
CC(=O)c1ccc(NC(=O)c2sc(-n3nc(C)c(CCC(C)C)c3C)nc2C)cc1 | i | ? | i | i | nt | nt
Cc1ccc(NC(=O)CCNS(=O)(=O)c2ccc3c(c2)CCC(=O)N3)cc1 | i | i | ? | i | i | i
CCOc1ccc(S(=O)(=O)N(CC)CC(=O)NC2CCS(=O)(=O)C2)cc1 (stereo not drawn) | i | i | i | i | i | i
CN(C1=NS(=O)(=O)c2ccccc21)c1ccc(OC(=O)c2ccncc2)cc1 | i | i | i | i | i | i
FC(F)(F)c1cccc(-c2nc3nc(Cl)c(Cl)nc3[nH]2)c1 | 2.59µM! | 2.06µM | ? | 7.31µM | ? | ?
CC(C)(C)OC(=O)N(CCc1ccccc1)Cc1ccccc1OCc1ccc(NC(=O)C2CCC2)cc1 | ? | ? | ? | ? | i | i
C[C@]12c3[nH]c4ccccc4c3CCN1C(=O)C(CC(=O)NCCC1=CCCCC1)C[C@@H]2C(=O)N1CCCCC1 (stereo partly drawn) | i | i | i | i | i | i
CN(Cc1ccc(Cl)cc1)C(C(=O)NC1CCCCC1)c1cc2ccccc2o1 (stereo not drawn) | i | ? | i | i | ? | ?
Cc1ccc(S(=O)(=O)Nc2ccc3c(c2)CCCN3C(=O)c2cccs2)cc1C | i | 16µM | i | 21µM | nt | nt
Cc1ccc(NC(=O)CCC(=O)N2Cc3ccccc3Oc3ncccc32)c(C)c1 | i | ? | i | ? | nt | nt
c1ccc(Cn2ccc(-c3cnc(-c4ccccc4)s3)n2)cc1 | i | 18µM | i | ? | i | i
COc1ccc(NC(=O)C(NS(=O)(=O)c2cccs2)C(C)C)cc1Cl (stereo not drawn) | i | ? | i | i | i | i
FC(F)(F)c1ccc(NC(=S)NC2CCCCC2)cc1 | ? | 18µM | ? | ? | ? | ?
Cc1ccc(CN2CCN(C3CCN(C(=O)Nc4ccc(C)cc4Cl)CC3)C(=O)C2=O)cc1 | i | ? | i | i | nt | nt
CCCCNC(=O)C1(C)CCN1Cc1cccc2c(OC)cc(C(=O)OCC)cc12 (stereo not drawn) | i | 13µM | ? | ? | ? | ?
Cc1nn(CCO)c2ncc(C(=O)c3cc(Cl)ccc3O)cc12 | i | i | ? | i | i | i

From PubChem BioAssay
